PolyA inhibitor = polyadenylation inhibitors in yeast reporter cells, primary screen, luminescence, S. cerevisiae; activity score, % at 12 µM; 300,000 compounds, 0.02% hits; S. cerevisiae SKY197-pL101 polyadenylation reporter, beta-gal luminescence; efflux-impaired pdr1/pdr3 knockout yeast; score 100 = 6 SD above DMSO;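 active = lowest replicate activity score at least 50, where 100 means six control SD above control mean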;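 note: yeast exposed to compound for 9 h at 30 °C; higher score means more reporter readthrough which indicates perturbed polyadenylation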
hgDAF12 agonist = H. glycines DAF-12 receptor agonists, primary screen, cell-based, luminescence, HEK293, GAL4 fusion, UAS-luciferase | Nuclear hormone receptor DAF-12 (Heterodera glycines), GAL4 fusion | HEK293 GAL4-hgDAF12 UAS-luciferase reporter, agonist luminescence; normalized to butyrate control | activation, % at 6.8 µM | 370,000 compounds, 1.8% hits | AID 687014, 2013;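 active = activation above a cutoff set at the mean of all screened compounds plus 3 SD, cut at about 10% in these data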
hcDAF12 agonist = H. contortus DAF-12 nuclear receptor activators, primary screen, cell-based, luminescence, HEK293, lit1-tk-luc reporter; 370,000 compounds, 1.4% hits; HEK293 hcDAF-12 lit1-tk-luc reporter; 0% DMSO, 100% Δ7-dafachronic acid; activation, % at 6.8 µM;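 active = activation above the mean of all tested compounds plus 3 SD, cut at about 5.5% in these data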
DAX1 inh-1 = DAX1 (NR0B1) inhibitors on StAR promoter, primary screen, cell-based, luminescence, SF-1 (NR5A1), full-length DAX-1 | inhibition, % at 6.8 µM | HEK293T StAR-luciferase reporter, SF-1/DAX-1 repression relief | 370,000 compounds, 1.1% hits;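 active = inhibition above the mean over all tested compounds plus 3 SD, cut at about 3.6% in these data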;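 note: higher inhibition means more luminescence from relief of DAX-1 repression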
DAX1 inh-2 = DAX1 (NR0B1) inhibitors, primary screen, cell-based, HEK293, Gal4-DAX1, luciferase luminescence. Nuclear receptor subfamily 0 group B member 1 (Homo sapiens), P51843. HEK293 Gal4-DAX1 luciferase reporter. inhibition, % at 6.75 µM. 340,000 compounds, 0.99% hits. AID 504766, 2011;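 active = inhibition above the mean over all tested compounds plus 3 SD, cut at about 4.2% in these data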;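 note: inhibition shows as a rise in luminescence from relieved DAX1 repression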
Target sequence (P51843 207-470 limits assumed): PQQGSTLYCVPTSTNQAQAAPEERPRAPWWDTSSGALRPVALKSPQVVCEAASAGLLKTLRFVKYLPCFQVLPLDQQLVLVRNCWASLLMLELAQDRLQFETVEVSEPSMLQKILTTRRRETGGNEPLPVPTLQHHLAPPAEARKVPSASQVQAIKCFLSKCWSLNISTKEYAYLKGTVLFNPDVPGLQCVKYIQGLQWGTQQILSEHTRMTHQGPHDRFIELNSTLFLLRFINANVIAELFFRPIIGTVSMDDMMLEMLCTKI
ssDAF-12 act = S. stercoralis DAF-12 nuclear receptor activators, primary screen, cell-based, luminescence, HEK293, GRIP1 co-expression, lit1-tk-luc; Nuclear hormone receptor DAF-12 (Strongyloides stercoralis); HEK293 ssDAF-12/GRIP1 lit1-tk-luc reporter; % of 3 µM dafachronic acid response; activation, % at 6.8 µM; 370,000 compounds, 1% hits;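 active = activation above the mean over all tested compounds plus 3 SD, cut at about 0.9% in these data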
Large screens that a line does not name were inactive. In the library only some 4.1% were active in any assay of this set; here they are far more common.

O=C(Cc1ccccc1)NCCc1c[nH]c2ccccc12	none
Cc1nn(-c2ccc(Cl)cc2)c(N)c1C(O)(CSc1nccn1C)C(F)(F)F (stereo not drawn)	ssDAF-12 act 1.0 (no result: PolyA inhibitor)
O=C(c1cc(-c2ccccc2O)on1)N1CCOCC1	none
Cn1nccc1C(=O)Nc1sc2c(c1C(N)=O)CCCC2	none
Fc1ccc(Nc2nc(N3CCOCC3)nc(N3CCOCC3)n2)cc1	none
O=C(NC1CCCCC1)c1ccccc1NC(=O)C1CC1	none
CCOC(=O)/C(N=Nc1ccc2c(c1)OCO2)=C(\C)O	DAX1 inh-2 6.3 (no result: PolyA inhibitor)
Fc1ccccc1COc1ccc(Br)cc1CNCC1CCCO1 (stereo not drawn)	none
COCCn1c(C)cc(/C=C(\C#N)C(=O)OCC(=O)Nc2ccc(S(N)(=O)=O)cc2)c1C	hcDAF12 agonist 6.4, DAX1 inh-2 5.0 (no result: PolyA inhibitor)
Cc1cc2nc(C3CCCCC3)c(Cc3cccc(F)c3)n2c(C)c1Br	ssDAF-12 act 1.7 (no result: PolyA inhibitor, DAX1 inh-2)
O=C(O)/C=C/C(=O)Nc1c(F)cccc1F	DAX1 inh-2 4.2
CS(=O)(=O)Nc1ccc(-c2cnc3cccnn23)cc1	hgDAF12 agonist 12 (no result: PolyA inhibitor, DAX1 inh-2)
C=CCNC(=O)Nc1ccc2c(c1)[C@@]1(CC(=O)N(CC(C)C)C1c1ccccc1)C(=O)N2C (stereo partly drawn)	none (no result: PolyA inhibitor, DAX1 inh-2)
Cc1cc(/C=C(\C#N)C(=O)OCC#N)c(C)n1CC(C)C	none
CC(Sc1nnc(Nc2ccccc2)s1)C(=O)Nc1nc(-c2ccccc2)cs1 (stereo not drawn)	DAX1 inh-2 5.0
Cc1ccc(-n2nc(C)c(C(C)(O)C(F)(F)F)c2N)cc1 (stereo not drawn)	none
O=C(O)CC(CC(=O)Nc1ccc(F)c(Cl)c1)c1ccc(Cl)cc1Cl (stereo not drawn)	DAX1 inh-2 10.1
COc1cccc(/C=C/C(=O)c2ccc[nH]2)c1	ssDAF-12 act 1.2
CCOC(=O)c1sc(NC(=O)CSc2nnc(C(C)C)n2C)nc1C	none
NC(Cc1ccc(Cl)cc1)c1csc(Nc2ccc(S(N)(=O)=O)cc2)n1 (stereo not drawn)	DAX1 inh-1 4.3 (no result: PolyA inhibitor, DAX1 inh-2)
CN(C)c1ccc(C(O)Cc2nc3ccccc3n2C)cc1 (stereo not drawn)	hcDAF12 agonist 5.6
CCOc1ccc(NC(=O)C(c2ccccn2)N(C(=O)CCl)c2ccc(OCC)cc2)cc1 (stereo not drawn)	none (no result: PolyA inhibitor, hgDAF12 agonist, hcDAF12 agonist, DAX1 inh-1, ssDAF-12 act)
c1ccc(CNC2CC3CCC2C3)cc1 (stereo not drawn)	ssDAF-12 act 0.9 (no result: PolyA inhibitor)
c1ccc2nc(N3CCCC3)c(N3CCCCC3)nc2c1	none (no result: PolyA inhibitor)
O=C(CCl)Nc1ccc(C(=O)NCC2COc3ccccc3O2)cc1 (stereo not drawn)	none (no result: PolyA inhibitor, DAX1 inh-2)
O=C(N[C@@H](Cc1cccnc1)C(=O)N1CCC[C@H]1C(=O)NC1CCCC1)c1cccs1	none (no result: PolyA inhibitor, DAX1 inh-2)
O=C(CSc1nnc(-c2cccnc2)o1)Nc1ccccc1Br	none
Cc1ccc(S(=O)(=O)NCc2cn3c(C)csc3n2)cc1	none
CC(=O)Nc1sc2c(c1-c1nc3ccccc3s1)CCCNC2	none (no result: PolyA inhibitor, DAX1 inh-1, DAX1 inh-2)
Cc1cccn2c(CN(C)C3CCOC3)c(C(=O)N3CCCCC3)nc12 (stereo not drawn)	DAX1 inh-2 4.3
O=C(O)Cc1c[nH]c2ccccc12	none
Cc1ccc(-c2nc(N/N=C/c3cccc([N+](=O)[O-])c3)c3ccccc3n2)cc1	none
O=c1c2ccccc2cnn1Cc1n[nH]c(=S)n1-c1ccc(F)cc1	none
Nc1ccc(Nc2nc(-c3cccs3)cs2)cc1	none
N#C/C(=C\c1ccccc1C(=O)O)c1nc2ccccc2[nH]1	DAX1 inh-2 4.4
Cc1ccc(N(CC(=O)NCCc2ccccc2)C(=O)CCC(=O)Nc2cc(C)ccn2)cc1	DAX1 inh-2 5.4
CCCC(=O)OC12CCCN(C1)/C(=C/c1ccc(C#N)cc1)C2 (stereo not drawn)	none (no result: PolyA inhibitor, DAX1 inh-2)
Cc1ccc(N/N=C(\C#N)C(=O)c2ccsc2)cc1	none
COc1ccc(NC(=O)C(c2cc3c(cc2[N+](=O)[O-])OCO3)N(C)Cc2ccccc2)cc1 (stereo not drawn)	hcDAF12 agonist 5.8
Cc1cc(C(=O)N/N=C/c2ccncc2)c(C)o1	DAX1 inh-2 4.8
C=CCn1c(C)cc(C(=O)CSc2nc(N)cc(N)n2)c1C	DAX1 inh-2 4.6
Cc1ccc(C)c(-c2nc3cc(N)ccc3o2)c1	none
Cc1cc(C(=O)CSc2nnnn2C)c(C)n1Cc1ccco1	hgDAF12 agonist 12
O=C(Cc1ccccc1Cl)NCCN1C(=O)C2C3C=CC(C3)C2C1=O (stereo not drawn)	none (no result: PolyA inhibitor, DAX1 inh-2)
COc1ccc(NC(=O)NC(C)C2CC3CCC2C3)cc1 (stereo not drawn)	ssDAF-12 act 17
CN(C)c1ccc(Cl)cc1N	DAX1 inh-2 5.3
CC(O)CN=c1cc(-c2ccccc2)oc2ccc(Cl)cc12 (stereo not drawn)	hgDAF12 agonist 11
COCCNC(=O)CN(Cc1ccc(OC)cc1)C(=O)CCC(=O)Nc1nccs1	none
c1ccc(-c2nnc(-c3ccccc3)o2)cc1	hgDAF12 agonist 12, hcDAF12 agonist 5.9, DAX1 inh-2 4.6, ssDAF-12 act 1.2
COc1ccc(NC(=S)N/N=C/c2ccc(F)cc2)cc1OC	hgDAF12 agonist 11.2
Oc1ccc2ccccc2c1C=Nc1ccc(Cl)cn1	ssDAF-12 act 1.3 (no result: PolyA inhibitor)
Cc1ccc(CNC(=O)Nc2cccc(C)c2)cc1	hgDAF12 agonist 13
CCn1c(COc2ccc(Cl)cc2)nnc1SCc1ccc(C#N)cc1	none
CC(=O)Nc1ccc2c(c1)OCCOCCOc1cc(NC(C)=O)ccc1OCCOCCOCCO2	none (no result: DAX1 inh-2)
CC(=O)NC(=S)Nc1ccccc1C(=O)NC1CCCCC1	ssDAF-12 act 3.9
COc1ccc2c(Cl)c(C(=O)N/N=C/c3ccncc3)sc2c1	none
COc1ccc(CCN(C)C(=O)CCc2nnc(-c3ccccc3)o2)cc1OC	hgDAF12 agonist 11
COCc1nnc(NC(C)=O)s1	DAX1 inh-2 5.5

Bioassay records from PubChem.
